Screening data as filed in PubChem.
Autofluor 339: intrinsic fluorescence of library compounds, ex339/em460 – biochemical, MLSMR library, data from DPM-DC assay, artefact control, profiling panel; hit rate 5.5% among 65,000; fluorescence fold increase at 10 µM; AID 709; compound autofluorescence, ex339/em460 nm, NADH buffer; hits give high values; 1 = no-compound wells, NADH background;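 active = at 10 µM, mean starting fluorescence two-fold or more over control wells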;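 also: signal is the first read of a kinetic run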
MK inhibit: inhibitors of Streptococcus pneumoniae mevalonate kinase | purified MK, PK/LDH-coupled NADH absorbance 340 nm | inhibition, % at 10 µM | hit rate 0.48% among 65,000;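 active = ranked among the strongest by inhibition in the single 10 µM screen, a fixed top-ranked set picked for dose follow-up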
Spn DPM-DC inh: S. pneumoniae DPM-DC inhibition. AID 556. calls only at 10 µM. purified DPM-DC, PK/LDH coupled NADH fluorescence. hit rate 0.49% among 65,000;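 active = the 320 compounds with the highest percent inhibition in the single-dose primary screen, excluding strongly autofluorescent ones, cut at about 32% in these data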;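 also: kinetic rate of NADH fluorescence loss reporting ADP formed by the decarboxylase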
PMK inhibit: inhibitors of Streptococcus pneumoniae phosphomevalonate kinase. inhibition, % at 10 µM. purified PMK, PK/LDH-coupled NADH absorbance 340 nm. hit rate 0.49% among 65,000;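 active = top-ranked compounds by inhibition in the single 10 µM screen, taking a fixed number of the strongest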;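 also: 0% = full reaction with DMSO carrier and 100% = background rate without enzyme reaction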
NADH enzymes: inhibitors of enzymes used to reach an NAD/NADH endpoint; coupled PK/LDH NADH assays, four targets; IC50, µM (titrated, usually from 10 µM), for the others: at the top dose inhibition; hit rate 0.02% among 65,000; AID 774;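 active = single-dose screening hits from any of four coupled enzyme assays that gave an IC50 when retested across doses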;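 also: the DPM-DC format reads NADH fluorescence rather than 340 nm absorbance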
* = called active by the depositor. An excerpt weighted towards active compounds, which were near 6.6% of everything screened.

Results for CCN(CC)C(=O)c1cn(CC)c(=O)c2cc(OC)c(OC)cc12 ?
Autofluor 339: 1.1; MK inhibit: 8; Spn DPM-DC inh: inactive; PMK inhibit: 0; NADH enzymes: 3%

How did O=C(Nc1cccnc1)c1coc(=O)c2ccccc12 do in these assays?
Autofluor 339: 1.5; MK inhibit: 5; Spn DPM-DC inh: inactive; PMK inhibit: 11; NADH enzymes: 10%

What do the screens show for `CCOC(=O)C1CSC(CC(=O)Nc2ccc(Cl)cc2)C(=O)N1` (stereo unspecified)?
Autofluor 339: 1.1; MK inhibit: 9; Spn DPM-DC inh: inactive; PMK inhibit: 20; NADH enzymes: 3%

What do the screens show for `COc1cccc(NS(=O)(=O)c2nc3nc(C)cc(C)n3n2)c1`?
Autofluor 339: 1.1; MK inhibit: 0; Spn DPM-DC inh: inactive; PMK inhibit: 0; NADH enzymes: 0%

What do the screens show for `CCOCCCNC(=O)C1CCN(S(=O)(=O)N2CC(C)CC(C)C2)CC1` (stereo unspecified)?
Autofluor 339: 1; MK inhibit: 0; Spn DPM-DC inh: inactive; PMK inhibit: 28*; NADH enzymes: 9%

Results for N=c1n(CCN2CCOCC2)c2ccccc2n1CC(=O)c1ccc(Cl)c(Cl)c1 ?
Autofluor 339: 1.1; MK inhibit: 2; Spn DPM-DC inh: inactive; PMK inhibit: 26*; NADH enzymes: 9%

What do the screens show for `O=C(Nc1ccc2oc(-c3ccccc3F)nc2c1)c1ccc2c(c1)OCCO2`?
Autofluor 339: 3.2*; MK inhibit: 3; Spn DPM-DC inh: inactive; PMK inhibit: 15; NADH enzymes: 13%

Results for C=CCn1c(N)c(C(=O)NCC2CCCO2)c2nc3ccccc3nc21 (stereo unspecified) ?
Autofluor 339: 3.8*; MK inhibit: 9; PMK inhibit: 7; NADH enzymes: 8%

What do the screens show for `CC(=O)/C=C(\C)Nc1ccc(-c2cnc(-c3ccccc3)o2)cc1`?
Autofluor 339: 2.2*; MK inhibit: 15; PMK inhibit: 2; NADH enzymes: 9%

What do the screens show for `COc1ccccc1-c1cc(C(=O)Nc2cccnc2)no1`?
Autofluor 339: 1.1; MK inhibit: 1; Spn DPM-DC inh: inactive; PMK inhibit: 8; NADH enzymes: 3%

What do the screens show for `CC(C)(C)NC(=O)c1ccc2nccnc2c1`?
Autofluor 339: 1.1; MK inhibit: 11; Spn DPM-DC inh: inactive; PMK inhibit: 10; NADH enzymes: 7%

What do the screens show for `CCC(=O)c1cc2c(C)cc(=O)oc2c(C)c1O`?
Autofluor 339: 1.7; MK inhibit: 7; Spn DPM-DC inh: inactive; PMK inhibit: 1; NADH enzymes: 5%

How did Cc1cc2ncn(C(=O)c3c(-c4ccccc4Cl)noc3C)c2cc1C do in these assays?
Autofluor 339: 1; MK inhibit: 8; Spn DPM-DC inh: inactive; PMK inhibit: 11; NADH enzymes: 6%

Results for Cc1nc2ccccc2n2c(O)c(CC(=O)O)cc12 ?
Autofluor 339: 1.2; MK inhibit: 2; Spn DPM-DC inh: inactive; PMK inhibit: 42*; NADH enzymes: 15%

Results for COc1ccc(-c2cc(C(=O)Nc3cnn(Cc4ccccc4C)c3)no2)cc1OC ?
Autofluor 339: 2.4*; MK inhibit: 0; Spn DPM-DC inh: inactive; PMK inhibit: 23; NADH enzymes: 12%

What do the screens show for `CCOc1ccccc1C(=O)N(C)Cc1cc2cc(OC)ccc2[nH]c1=O`?
Autofluor 339: 2.7*; MK inhibit: 9; Spn DPM-DC inh: inactive; PMK inhibit: 1; NADH enzymes: 9%

What do the screens show for `CCc1nnc(NC(=O)CSc2nnc3ncccn23)s1`?
Autofluor 339: 1; MK inhibit: 4; Spn DPM-DC inh: inactive; PMK inhibit: 2; NADH enzymes: 6%

How did O=C(Cc1cccs1)Nc1nnc(-c2ccncc2)s1 do in these assays?
Autofluor 339: 2.2*; MK inhibit: 5; PMK inhibit: 4; NADH enzymes: 5%

Results for COc1ccc(-n2nc(C(=O)N3CCC(C#N)CC3)c3c4ccccc4n(C)c3c2=O)cc1 ?
Autofluor 339: 0.94; MK inhibit: 3; Spn DPM-DC inh: inactive; PMK inhibit: 4; NADH enzymes: 7%

How did CC(=O)Oc1ccc2c(C)cc(=O)[nH]c2c1 do in these assays?
Autofluor 339: 1.6; MK inhibit: 0; Spn DPM-DC inh: inactive; PMK inhibit: 10; NADH enzymes: 6%

Results for COc1cc(C2c3c(n[nH]c3C)C(=O)N2c2ccc(C)cc2)ccc1O (stereo unspecified) ?
Autofluor 339: 1; MK inhibit: 10*; Spn DPM-DC inh: inactive; PMK inhibit: 0; NADH enzymes: 9%

What do the screens show for `Cc1c(C(=O)c2no[n+]([O-])c2C(=O)c2cnn(C)c2C)cnn1C`?
Autofluor 339: 1; MK inhibit: 6; Spn DPM-DC inh: inactive; PMK inhibit: 4; NADH enzymes: 3%

How did COCCn1c(C)cc(C(=O)COc2nc3ccccc3nc2C)c1C do in these assays?
Autofluor 339: 1.1; MK inhibit: 9; Spn DPM-DC inh: active; PMK inhibit: 13; NADH enzymes: 18%

What do the screens show for `Cc1c(NC(=O)c2ccc(Br)o2)c(=O)n(-c2ccccc2)n1C`?
Autofluor 339: 1; MK inhibit: 4; Spn DPM-DC inh: inactive; PMK inhibit: 5; NADH enzymes: 2%

How did Cc1cccc(NC(=O)CCN2C(=O)C3C4C=CC(C4)C3C2=O)n1 (stereo unspecified) do in these assays?
Autofluor 339: 1.1; MK inhibit: 0; Spn DPM-DC inh: inactive; PMK inhibit: 3; NADH enzymes: 1%

Results for CC1=C(C(=O)Nc2ccccc2)C(c2ccc3c(c2)OCO3)C2=C(CCCC2=O)N1 (stereo unspecified) ?
Autofluor 339: 2.2*; MK inhibit: 4; Spn DPM-DC inh: inactive; PMK inhibit: 5; NADH enzymes: 7%

Results for C=CCn1c(NC(=O)c2ccco2)c(S(=O)(=O)c2ccccc2)c2nc3ccccc3nc21 ?
Autofluor 339: 3.8*; MK inhibit: 4; PMK inhibit: 4; NADH enzymes: 4%

How did O=c1oc2c3c4c(cc2c(C(F)(F)F)c1CCN1CCOCC1)CCCN4CCC3 do in these assays?
Autofluor 339: 1.1; MK inhibit: 0; Spn DPM-DC inh: inactive; PMK inhibit: 4; NADH enzymes: 4%

What do the screens show for `CC(=O)c1cccc(NC(=O)COc2ccc(S(=O)(=O)N3CCCCC3)cc2)c1`?
Autofluor 339: 1.1; MK inhibit: 0; Spn DPM-DC inh: inactive; PMK inhibit: 0; NADH enzymes: 0%

Results for N#Cc1ccccc1OCC(=O)Nc1c(C(=O)C2CC2)oc2ccccc12 ?
Autofluor 339: 2.6*; MK inhibit: 0; Spn DPM-DC inh: inactive; PMK inhibit: 17; NADH enzymes: 10%

Results for COc1ccc(C2C(C(=O)N3CCOCC3)=C(C)NC3=C2C(=O)CC(C)(C)C3)c(OC)c1 (stereo unspecified) ?
Autofluor 339: 4.8*; MK inhibit: 4; PMK inhibit: 3; NADH enzymes: 4%
